Compound activity as filed in PubChem BioAssay.
Shown are actives, neighbours in structure and some others; about 3.6% of the full set was active somewhere.
TRHR agonist = TRH receptor (human) agonism | activation, % at 2 µM | TRHR cells, calcium flux fluo-8, FDSS agonist mode | 0.18% of 360,000 active | AID 493084; note: 0% is about no effect
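In this calcium-flux screen, cells bearing human TRHR are dye-loaded with fluo-8, baselined for 10 cycles, then exposed to library compounds; positive kinetic calcium responses during the agonist phase mark hits, with TRH as control.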
TRHR PAM = allosterically enhances the human TRH receptor | 0.66% of 360,000 active | enhancement, % at 2 µM | AID 493056 | TRHR cells, fluo-8 calcium fluorescence, EC20 TRH enhancement | P34981; in the data active = enhancement above about 30%; note: 0% is about no effect
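TRHR-expressing cells loaded with fluo-8 calcium dye were read kinetically (ex 480/em 530) during compound addition, then stimulated with an EC20 of TRH (10 nM final). Enhancement of the Gq-mediated intracellular calcium response was scored.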
D1 antag = human D1 dopamine receptor antagonism; P21728; HEK293 TREx D1 cells, calcium flux, dopamine EC80; hits give low values; activity change, negative = inhibition, % at 10 µM; 3.2% of 360,000 active; in the data active = activity change below about -30%; note: % is set by controls: 0 for no effect and ±100 for the full control effect
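Cells carrying a force-coupled, tetracycline-inducible human D1 receptor report calcium flux. Each well gets a 10 s baseline, compound with 180 s monitoring, then an EC80 dopamine stimulus with a second 180 s kinetic read.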
D1 agonist = activates the human D1 dopamine receptor; 1% of 360,000 active; HEK293 T-REx D1 cells, calcium flux, agonist mode; activation, % at 2 µM; AID 504660; P21728; note: 0% is about no effect
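Agonism was scored from calcium flux recorded over 180 s (1 read/s) after pintool compound addition, following a 10-cycle baseline. Cells were inducible force-coupled HEK293 TREx D1, plated overnight at 30 C and loaded with no-wash calcium dye.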
LDHA inh = LDHA (human) enzyme inhibition | P00338 | purified LDHA, NADH/diaphorase-resazurin fluorescence; hits give low values | activity change, % (values are at about 110 or 230 µM) | 0.15% of 480,000 active; in the data active = activity change below about -30%;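 note: plate controls were DMSO wells for no effect and wells without enzyme for full effect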
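LDH5 2 nM; NADH 0.06 mM, pyruvate 0.2 mM; 200 mM Tris pH 7.4, EDTA, Tween-20; 5 min RT. Detection: diaphorase 0.133 mg/mL + resazurin 37 µM, fluorescence ex540/em590 at 0 and 20 min; normalized to enzyme-free and DMSO wells.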
D1 PAM = potentiators of human D1 dopamine receptor | P21728 | HEK293 TREx D1 cells, calcium flux, dopamine EC20 potentiation | potentiation, % at 10 µM | 0.036% of 360,000 active | AID 504651; in the data active = potentiation above about 30%; note: 0% is about no effect
The depositor's hits bear a star; . = not tested or not shown. Cut-off read from the data, not from the text of the source, unless noted: active = activation above about 30%; inactive = the rest.

SMILES | TRHR agonist | TRHR PAM | D1 antag | D1 agonist | LDHA inh | D1 PAM
N#CNC(=Nc1ccc(F)cc1)SCc1cccc(F)c1 | . | . | . | . | -10.0 | .
Cc1nsc(N)c1C(=O)N(C)CCOc1ccccc1Cl | . | . | . | . | -0.5 | .
Cc1ccc([N+](=O)[O-])cc1NC(=S)NCCc1ccccc1 | -0.1 | -5.2 | -35.8* | 23.4 | -4.0 | -4.1
CC(C)Oc1ccc(C(=O)NC2CCCC2)cc1 | . | . | . | . | 0.1 | .
COCC(=O)O[C@]1(CCN(C)CCCc2nc3ccccc3[nH]2)CCc2cc(F)ccc2[C@@H]1C(C)C | 2.9 | -3.6 | -22.7 | 66.8* | 2.3 | -10.0
CC(C)CC(=O)N1CCN(C(=O)c2ccc(-c3ccccc3)cc2)CC1 | 0.2 | 31.0* | -11.0 | 1.4 | -0.6 | 9.7
